Measurements: PubChem BioAssay AID1159580 (chemical genetic matrix, 2015)
Hit rate of the full screen: of about 5,500 compounds, about 2,000 (36%) were called active. Inconclusive results (about 18%) are left out. No stated cut-off is given here; in the data, active means normalized growth mostly below about 0.91 (no sharp cut-off); inconclusive means no clear call, values can overlap the other calls; inactive means mostly above about 0.92. Some of the results follow.

Experiment: chemical genetic growth profiling, strain panel (AID 1159580);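 further: tested at 20 µM; growth read once vehicle control cultures reached saturation at 30 °C; 1 = growth at the plate median or of vehicle wells; lower values mean less growth of the strain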
Details: growth OD
[1] = S. cerevisiae deletion strains, locus YDL101C, strain DUN1, active compounds read low
[2] = S. cerevisiae deletion strains, locus YHR030C, strain SLT2, active compounds read low

Measured: normalized growth

C/C(=N/NC(N)=S)c1ccccn1
inactive: S. cerevisiae deletion strains, locus YAR019C, strain CDC15, active compounds read low 0.962 | S. cerevisiae deletion strains, locus YBL105C, strain PKC1, active compounds read low 0.98 | S. cerevisiae deletion strains, locus YBR135W, strain CKS1, active compounds read low 0.971 | S. cerevisiae deletion strains, locus YBR136W, strain MEC1, active compounds read low 0.962 | S. cerevisiae deletion strains, locus YBR160W, strain CDC28, active compounds read low 0.985 | S. cerevisiae deletion strains, locus YDL017W, strain CDC7, active compounds read low 0.987 | S. cerevisiae deletion strains, locus YDL028C, strain MPS1, active compounds read low 0.97 | [1] 0.982 | S. cerevisiae deletion strains, locus YDL108W, strain KIN28, active compounds read low 0.97 | S. cerevisiae deletion strains, locus YDL132W, strain cdc53, active compounds read low 0.949 | S. cerevisiae deletion strains, locus YDL214C, strain PRR2, active compounds read low 0.932 | S. cerevisiae deletion strains, locus YDR052C, strain DBF4, active compounds read low 0.963 | S. cerevisiae deletion strains, locus YDR054C, strain cdc34, active compounds read low 0.944 | S. cerevisiae deletion strains, locus YDR226W, strain ADK1, active compounds read low 0.971 | S. cerevisiae deletion strains, locus YDR477W, strain SNF1, active compounds read low 0.878 | S. cerevisiae deletion strains, locus YER123W, strain YCK3, active compounds read low 0.874 | S. cerevisiae deletion strains, locus YER133W, strain GLC7, active compounds read low 0.889 | S. cerevisiae deletion strains, locus YFL009W, strain cdc4, active compounds read low 0.939 | S. cerevisiae deletion strains, locus YFL029C, strain CAK1, active compounds read low 0.945 | S. cerevisiae deletion strains, locus YFR003C, strain YPI1, active compounds read low 0.985 | S. cerevisiae deletion strains, locus YFR019W, strain FAB1, active compounds read low 0.908 | S. cerevisiae deletion strains, locus YFR028C, strain CDC14, active compounds read low 0.962 | S. cerevisiae deletion strains, locus YGR040W, strain KSS1, active compounds read low 0.875 | S. cerevisiae deletion strains, locus YGR052W, strain FMP48, active compounds read low 0.951 | S. cerevisiae deletion strains, locus YGR092W, strain DBF2, active compounds read low 0.833 | [2] 0.861 | S. cerevisiae deletion strains, locus YHR079C, strain IRE1, active compounds read low 0.779 | S. cerevisiae deletion strains, locus YHR082C, strain KSP1, active compounds read low 0.932 | S. cerevisiae deletion strains, locus YHR205W, strain SCH9, active compounds read low 0.957 | S. cerevisiae deletion strains, locus YIL147C, strain SLN1, active compounds read low 0.958 | S. cerevisiae deletion strains, locus YJL095W, strain BCK1, active compounds read low 0.871 | S. cerevisiae deletion strains, locus YJL128C, strain PBS2, active compounds read low 0.975 | S. cerevisiae deletion strains, locus YJL157C, strain FAR1, active compounds read low 0.88 | S. cerevisiae deletion strains, locus YJR016C, strain ILV3, active compounds read low 0.967 | S. cerevisiae deletion strains, locus YJR066W, strain TOR1 (second series), active compounds read low 0.874 | S. cerevisiae deletion strains, locus YJR066W, strain TOR1, active compounds read low 0.881 | S. cerevisiae deletion strains, locus YKL048C, strain ELM1, active compounds read low 0.941 | S. cerevisiae deletion strains, locus YKL067W, strain YNK1, active compounds read low 0.951 | S. cerevisiae deletion strains, locus YKL101W, strain HSL1, active compounds read low 0.91 | S. cerevisiae deletion strains, locus YKL193C, strain SDS22, active compounds read low 0.971 | S. cerevisiae deletion strains, locus YKL203C, strain TOR2, active compounds read low 0.9 | S. cerevisiae deletion strains, locus YLR113W, strain HOG1, active compounds read low 0.93 | S. cerevisiae deletion strains, locus YLR133W, strain CKI1, active compounds read low 0.911 | S. cerevisiae deletion strains, locus YLR403W, strain SFP1, active compounds read low 0.843 | S. cerevisiae deletion strains, locus YML070W, strain DAK1, active compounds read low 0.918 | S. cerevisiae deletion strains, locus YMR001C, strain CDC5, active compounds read low 0.967 | S. cerevisiae deletion strains, locus YMR205C, strain PFK2 (second series), active compounds read low 0.945 | S. cerevisiae deletion strains, locus YMR277W, strain FCP1, active compounds read low 0.978 | S. cerevisiae deletion strains, locus YNL006W, strain LST8, active compounds read low 0.988 | S. cerevisiae deletion strains, locus YNL020C, strain ARK1, active compounds read low 0.917 | S. cerevisiae deletion strains, locus YNL161W, strain CBK1, active compounds read low 0.978 | S. cerevisiae deletion strains, locus YNL183C, strain NPR1, active compounds read low 0.895 | S. cerevisiae deletion strains, locus YNL207W, strain RIO2, active compounds read low 0.936 | S. cerevisiae deletion strains, locus YNL222W, strain SSU72, active compounds read low 0.977 | S. cerevisiae deletion strains, locus YNL307C, strain MCK1 (second series), active compounds read low 0.862 | S. cerevisiae deletion strains, locus YOL078W, strain AVO1, active compounds read low 0.964 | S. cerevisiae deletion strains, locus YOL136C, strain PFK27, active compounds read low 0.957 | S. cerevisiae deletion strains, locus YOR061W, strain CKA2, active compounds read low 0.891 | S. cerevisiae deletion strains, locus YOR119C, strain RIO1, active compounds read low 0.906 | S. cerevisiae deletion strains, locus YOR231W, strain MKK1, active compounds read low 0.875 | S. cerevisiae deletion strains, locus YOR329C, strain SCD5, active compounds read low 0.968 | S. cerevisiae deletion strains, locus YPL031C, strain PHO85, active compounds read low 0.863 | S. cerevisiae deletion strains, locus YPL153C, strain RAD53, active compounds read low 0.828 | S. cerevisiae deletion strains, locus YPL204W, strain HRR25, active compounds read low 0.85 | S. cerevisiae deletion strains, locus YPL209C, strain IPL1, active compounds read low 0.98 | S. cerevisiae deletion strains, locus YPL256C, strain CLN2, active compounds read low 0.951 | S. cerevisiae deletion strains, locus YPR025C, strain CCL1, active compounds read low 0.975 | S. cerevisiae deletion strains, locus YPR106W, strain ISR1, active compounds read low 0.984 | S. cerevisiae deletion strains, locus YPR111W, strain DBF20, active compounds read low 0.983 | S. cerevisiae deletion strains, strain NNK1, active compounds read low 0.993 | S. cerevisiae deletion strains, strain TSCII, active compounds read low 0.975

CNC(=S)NN=C(N)c1ccccn1
inactive: S. cerevisiae deletion strains, locus YAL013W, strain DEP1, active compounds read low 1.02 | S. cerevisiae deletion strains, locus YBR229C, strain ROT2, active compounds read low 1.02 | [1] 0.972 | S. cerevisiae deletion strains, locus YDL134C, strain PPH21, active compounds read low 0.963 | S. cerevisiae deletion strains, locus YDR150W, strain NUM1, active compounds read low 1.04 | S. cerevisiae deletion strains, locus YEL061C, strain CIN8, active compounds read low 0.93 | S. cerevisiae deletion strains, locus YGR078C, strain PAC10, active compounds read low 1.01 | [2] 0.786 | S. cerevisiae deletion strains, locus YHR087W, strain rtc3, active compounds read low 1.05 | S. cerevisiae deletion strains, locus YJL187C, strain SWE1, active compounds read low 1.01 | S. cerevisiae deletion strains, locus YJR043C, strain POL32, active compounds read low 1.01 | S. cerevisiae deletion strains, locus YJR075W, strain HOC1, active compounds read low 1.01 | S. cerevisiae deletion strains, locus YLR058C, strain SHM2 (second series), active compounds read low 1.01 | S. cerevisiae deletion strains, locus YMR219W, strain ESC1, active compounds read low 1.01 | S. cerevisiae deletion strains, locus YMR263W, strain SAP30, active compounds read low 1.01 | S. cerevisiae deletion strains, locus YNL153C, strain GIM3, active compounds read low 0.989 | S. cerevisiae deletion strains, locus YNL322C, strain KRE1, active compounds read low 1.04 | S. cerevisiae deletion strains, locus YPL055C, strain LGE1, active compounds read low 1.03 | S. cerevisiae deletion strains, locus YPR135W, strain CTF4, active compounds read low 0.7
active: S. cerevisiae deletion strains, locus YKL190W, strain CNB1, active compounds read low 0.521 | S. cerevisiae deletion strains, locus YLR039C, strain RIC1, active compounds read low 0.519 | S. cerevisiae deletion strains, locus YLR085C, strain ARP6, active compounds read low 0.484 | S. cerevisiae deletion strains, locus YLR262C, strain YPT6, active compounds read low 0.698 | S. cerevisiae deletion strains, locus YML094W, strain GIM5, active compounds read low 0.831 | S. cerevisiae deletion strains, locus YMR307W, strain GAS1, active compounds read low 0.525 | S. cerevisiae deletion strains, locus YNL298W, strain CLA4 (second series), active compounds read low 0.75 | S. cerevisiae deletion strains, locus YNR030W, strain Alg12, active compounds read low 0.669 | S. cerevisiae deletion strains, locus YOL006C, strain TOP1, active compounds read low 0.167 | S. cerevisiae deletion strains, locus YPL241C, strain CIN2, active compounds read low 0.682 | S. cerevisiae strains, strain wild type, active compounds read low 0.64
